From PubChem
KCNQ2 inh: inhibitors of rat KCNQ2 potassium channel; O88943; CHO-K1 KCNQ2, FluxOR thallium flux, 20 min; active compounds read low; B-score at 10 µM; hit rate 1.1% among 310,000;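 active = fluorescence ratio B-score at most minus 3 library SDs, with starting brightness B-score within 2 library SDs, cut at about -5.5 in these data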
KCNQ2 enhance: potentiators of rat KCNQ2 potassium channel; hit rate 0.54% among 310,000; O88943; AID 2239; B-score at 10 µM; CHO-K1 KCNQ2, FluxOR thallium flux fluorescence; active compounds read high;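 active = fluorescence ratio B-score at least 3 SD of library B-scores, with initial fluorescence B-score within 3 of them, cut at about 5.3 in these data; same plate scores as AID 2156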;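 also: B-score of peak minus minimum over baseline fluorescence ratio after K+ and Tl+ stimulus; positive B-score means potentiation of KCNQ2 with more thallium influx and brighter signal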
Kir21 confirm: confirmation of mouse Kir2.1 potassium channel inhibitors; Tl flux remaining, % of negative control (active compounds read low), % at 10 µM; shares compounds with KCNQ2 enhance; hit rate 41% among 2,300; Kir2.1-expressing cells, FluxOR thallium flux fluorescence; active compounds read low;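 active = Primary-screen hit whose thallium flux fell at least 3 control SD below untreated wells in both duplicates, with normal baseline fluorescence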;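 also: 0% = blank wells without stimulus and 100% = stimulated no-compound controls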
HEK293 Tl flux: counter-screen for Kir2.1 inhibitors: effect in parental HEK293 cells; FluxOR thallium flux fluorescence; 0% = unstimulated blank wells; hit rate 19% among 2,300; shares compounds with KCNQ2 enhance; AID 2105; FluxOR signal as % of negative control (100 = no effect), % at 10 µM;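 active = dye signal at least 3 control SD above or below untreated wells in both duplicates, raw fluorescence within 3, either direction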;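 also: percent is based on the flux ratio of peak minus minimum fluorescence over baseline F0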
CHO-K1 ctr: counter-screen for KCNQ2 potentiators: effect in parental CHO-K1 cells; shares compounds with KCNQ2 enhance; FluxOR thallium flux fluorescence; zero = vehicle mean+3SD, 100% = vehicle-minus-blank window; activity increase over 3SD of controls, % at 10 µM; hit rate 43% among 1,200; AID 2282;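 active = signal rise of at least 3 SD above the untreated control mean, in both duplicate wells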;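 also: counter screen of KCNQ2 potentiator hits so any rise reflects channel-independent effects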
KCNQ1 pot spec: selectivity of KCNQ2 potentiators: effect on human KCNQ1. activation over 3SD threshold, % at 10 µM. hit rate 28% among 1,200. shares compounds with KCNQ2 enhance. CHO KCNQ1 stable, FluxOR thallium flux fluorescence; beyond 3SD, as % of vehicle-control signal;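 active = fluorescence ratio rise of at least 3 SD of vehicle wells above their mean, in both replicate wells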;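 also: 0% = vehicle mean plus 3 SD and 100% = vehicle minus unstimulated blank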
Target sequence (P51787 whole entry, looked up): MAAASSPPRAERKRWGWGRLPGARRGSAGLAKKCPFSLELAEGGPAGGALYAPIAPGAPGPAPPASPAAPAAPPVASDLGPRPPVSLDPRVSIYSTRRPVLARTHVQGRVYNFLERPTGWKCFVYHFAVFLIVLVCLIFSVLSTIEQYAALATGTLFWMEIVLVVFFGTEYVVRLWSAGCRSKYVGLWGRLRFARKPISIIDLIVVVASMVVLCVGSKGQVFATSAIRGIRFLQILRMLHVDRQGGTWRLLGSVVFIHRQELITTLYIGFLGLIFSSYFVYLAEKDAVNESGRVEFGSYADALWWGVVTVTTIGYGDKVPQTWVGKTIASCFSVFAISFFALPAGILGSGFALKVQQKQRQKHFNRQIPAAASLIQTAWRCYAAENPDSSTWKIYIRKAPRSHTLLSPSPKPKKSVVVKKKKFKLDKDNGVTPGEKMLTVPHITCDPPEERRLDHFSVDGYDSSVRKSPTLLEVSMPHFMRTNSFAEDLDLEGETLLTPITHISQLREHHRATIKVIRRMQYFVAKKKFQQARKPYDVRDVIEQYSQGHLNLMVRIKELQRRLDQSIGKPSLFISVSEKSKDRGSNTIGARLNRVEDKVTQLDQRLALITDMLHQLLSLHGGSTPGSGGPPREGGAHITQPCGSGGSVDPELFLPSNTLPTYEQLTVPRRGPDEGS
KCNQ2 pot confirm: rat KCNQ2 channel potentiator confirmation | shares compounds with KCNQ2 enhance | CHO-KCNQ2 cells, FluxOR thallium flux fluorescence | potentiation, less the hit threshold, % at 10 µM | hit rate 68% among 1,200 | AID 2287;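 active = fluorescence ratio rising 3 SD or more over the vehicle control mean in both replicates, plus primary screen hit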;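 also: peak minus minimum thallium fluorescence divided by baseline after K/Tl stimulus; 0% = vehicle mean plus 3 SD and 100% = vehicle minus unstimulated blank difference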
Kir2-1 sel: tests whether KCNQ2 potentiators also affect mouse Kir2.1 | shares compounds with KCNQ2 enhance | HEK293 Kir2.1, FluxOR thallium flux fluorescence | activity over 3SD threshold, % at 10 µM | hit rate 2% among 1,200 | AID 2345;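 active = fluorescence ratio rise of at least 3 SD above the vehicle-control mean, seen in both replicates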;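 also: 0% = vehicle mean plus 3 SD and 100% = vehicle minus no-stimulus blank window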
KCNQ2 W236L MoA: rat KCNQ2 W236L mutant potentiation by KCNQ2 potentiators. shares compounds with KCNQ2 enhance. CHO KCNQ2-W236L, automated patch clamp current. current increase over 3SD of negative controls (%), active compounds read high, % at 25 µM. hit rate 10% among 940. AID 2558;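 active = current increase at least 3 SD of the untreated controls above them in both duplicate recordings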
Active calls of the source: *; i = inactive; . = no result shown. Rows were chosen to be rich in hits. Some 1.6% of all compounds tested hit in one or more screens of this group.

SMILES	KCNQ2 inh	KCNQ2 enhance	Kir21 confirm	HEK293 Tl flux	others
O=C(Nc1ccccc1F)N1CCc2ccccc2C1	i	.	.	.
COC(=O)c1c(NC(=O)CCNCc2ccco2)sc2c1CCC2	i	0.39	18%*	i
Cc1c(C(=O)N(Cc2nccn2C)C(C)C)oc2c(F)cccc12	i	0.43	.	.
CCOc1cc(CNCCO)cc(Br)c1OCc1ccccc1	i	.	i	i
Cc1ccc(C(=O)Sc2cccccc2=O)cc1	i	11*	.	.	CHO-K1 ctr=-12;KCNQ1 pot spec=-21;KCNQ2 pot confirm=85*;Kir2-1 sel=-46;KCNQ2 W236L MoA=i
Cc1ccc(NC(=O)CC2CCCC2)c(Br)c1	i	16*	i	i	CHO-K1 ctr=-20;KCNQ1 pot spec=-12;KCNQ2 pot confirm=52*;Kir2-1 sel=-25;KCNQ2 W236L MoA=i
Clc1cccc(Cl)c1Cn1cnc2c(NCc3ccco3)ncnc21	i	0.45	.	.
CCC(C)NCCOCCOc1ccc(Cl)c2ccccc12 (stereo not given)	i	0.24	.	.
Cc1c(Cc2ccccc2)c(=O)oc2c(C)c(OCC(=O)NCC3CCC(C(=O)O)CC3)ccc12 (stereo not given)	i	.	.	.
CCOC(=O)c1ccc(NC(=S)NNC(=O)c2cc(-c3cccnc3)nc3ccccc23)cc1	i	.	.	.
CCN1CCOC(CC(=O)Nc2ccc([N+](=O)[O-])cc2)C1=O (stereo not given)	i	.	.	.
O=C(COC(=O)c1cc(-c2cccs2)nn1-c1ccccc1)Nc1ccc(F)c([N+](=O)[O-])c1	i	.	.	.
O=C(CCCc1nc(-c2ccccc2)no1)NC1CCCCC1	i	0.61	.	.
COc1ccc(/C=C(/NC(=O)c2ccc(OC)c(OC)c2)C(=O)NCCCn2ccnc2)cc1	i	.	.	.
CCOC(=O)COc1nc2c(c(-c3ccco3)c1C#N)CCc1ccccc1-2	i	10*	i	i	CHO-K1 ctr=48*;KCNQ1 pot spec=84*;KCNQ2 pot confirm=-11;Kir2-1 sel=-28;KCNQ2 W236L MoA=i
Cc1ccccc1C(=O)NC(=S)N(C)CCc1ccccn1	i	.	.	.
COc1ccc(CCC(=O)NCc2cccc(C(F)(F)F)c2)cc1	i	6.7*	i	i	CHO-K1 ctr=24*;KCNQ1 pot spec=-17;KCNQ2 pot confirm=-2;Kir2-1 sel=-33;KCNQ2 W236L MoA=i
Cc1ccc(NC(=O)c2ccc(OC(=O)c3ccco3)cc2)cc1	i	.	.	.
CCc1nnc(NC(=O)CC(C)c2ccccc2)s1 (stereo not given)	i	.	.	.
CC(C)CC(=O)NC(=S)Nc1cc(C(F)(F)F)ccc1N1CCOCC1	i	.	.	.
Cc1ccc(S(=O)(=O)Nc2cc(=O)[nH]c(SCC(=O)Nc3cccc(C)c3)n2)cc1	i	5.3*	i	i	CHO-K1 ctr=30*;KCNQ1 pot spec=-5;KCNQ2 pot confirm=18*;Kir2-1 sel=-33;KCNQ2 W236L MoA=i
Cc1ccc(/C=C/C(=O)c2ccccc2)cc1	i	.	.	.
c1ccc2c(NCCc3c[nH]c4ccccc34)c3ccccc3nc2c1	i	.	38%*	i
CC(NS(=O)(=O)OCC(Cl)(Cl)Cl)c1ccc(Br)cc1 (stereo not given)	i	.	42%*	i
CC(C)Oc1ccccc1NC(=O)CSc1nc2ccccc2c(=O)n1C	i	1.2	58%*	i
COC(=O)c1cc2c(N)c(C(=O)c3ccccc3)sc2nc1C(OC)OC	i	0.65	.	.
CC1CCN(C(=O)COc2ccc3ccccc3c2Br)CC1	i	16*	i	i	CHO-K1 ctr=-1;KCNQ1 pot spec=-11;KCNQ2 pot confirm=32*;Kir2-1 sel=-38;KCNQ2 W236L MoA=i
CNCc1cc(Br)c(OCC(=O)Nc2ccccc2OC)c(OC)c1	i	0.95	.	.
CCCCC#Cc1ccccc1CC(=O)Nc1ccccc1	i	7.1*	i	i	CHO-K1 ctr=99*;KCNQ1 pot spec=-6;KCNQ2 pot confirm=9.6*;Kir2-1 sel=-37;KCNQ2 W236L MoA=i
O=C(NCCc1nc2ccccc2[nH]1)C1CCC(=O)N(CCc2cccc(F)c2)C1 (stereo not given)	i	0.67	.	.
